Assay outcomes as filed in PubChem.
An excerpt weighted towards active compounds, which were near 8.5% of everything screened.
ALDH1A1 inh = ALDH1A1 (human) enzyme inhibition. Purified ALDH1A1, NADH fluorescence, propionaldehyde substrate. Potency, µM (highest dose often 75.3 µM), for inactives: at the top dose activity, negative = inhibition, most hits filed as inhibitors. hit rate 7.3% among 220,000. AID 1030;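 further: potency means the concentration at half of the fitted maximal effect; plate controls were no enzyme wells and a reference inhibitor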
NPSR antagonist = blocks cAMP signaling of the human neuropeptide S receptor | Potency, µM (top dose mostly 38.3 µM), without a hit: at the highest dose activity change, negative = inhibition, usual class: inhibitors | hit rate 1% among 220,000 | AID 1461 | CHO-NPSR cells, cAMP TR-FRET, antagonist mode | Q6W5P4; active means well fitted curve in the direction sought with a large enough effect; inconclusive means small, poorly fitted or top-dose-only effect, or another doubt; inactive means no such curve, though single readings can be large; an effect the other way counts as inactive or inconclusive; further: potency means the concentration at half of the fitted maximal effect; nearly all actives have a fitted effect of over 50% in size
Coupling enz = coupling enzyme interference in Giardia aldolase counter-screen; coupling enzyme system counterscreen, AmpLite Red fluorescence; activity change, negative = inhibition, % at 58.2 µM, hits read low; hit rate 0.67% among 290,000; in the data active means activity change below about -30%
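Counterscreen lacking aldolase: glyceraldehyde-3-phosphate coupling-enzyme reagent preincubated 10 min at RT with compound (at 57.5 uM final), then substrate/coupling system with AmpLite Red added; fluorescence read at 525/598 nm after 20 min RT.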
Sfp PPTase inh = blocks B. subtilis Sfp PPTase activity; Q9F4F7; Potency, µM, without a hit: largest response in the series, negative = inhibition, most hits filed as inhibitors; Biochemical Sfp PPTase activity, qHTS; hit rate 3.5% among 310,000; AID 1490; active means well fitted curve in the direction sought with a large enough effect; inconclusive means small, poorly fitted or top-dose-only effect, or another doubt; inactive means no such curve, though single readings can be large; an effect the other way counts as inactive or inconclusive;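 further: the enzyme is Sfp with the accession as filed and its product quenches rhodamine fluorescence; potency means the concentration at half of the fitted maximal effect; 0% = enzyme reaction without inhibitor and -100% = no enzyme wells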
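Sfp 15 nM + cpd, 15 min RT; start w/ rhodamine-CoA 5 uM, BHQ-2-YbbR 12.5 uM (final); 50 mM Hepes pH 7.6, 10 mM MgCl2, 0.01% NP-40, 0.01% BSA; read 525/598 nm at 0 and 30 min.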
KDM4E inh = blocks human JMJD2E demethylase activity | B2RXH2 | JMJD2E catalytic domain, FDH-coupled NADH fluorescence (FDH is formaldehyde dehydrogenase) | Potency, µM (series often up to 57.1 µM), for inactives: at the top dose activity change, negative = inhibition, usual class: inhibitors | hit rate 1.6% among 230,000 | AID 2147;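 further: potency means the concentration at half of the fitted maximal effect; 0% = wells with enzyme and -100% = buffer wells without enzyme; nearly all actives have a fitted effect of over 50% in size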
Target sequence (B2RXH2 1-337 limits assumed): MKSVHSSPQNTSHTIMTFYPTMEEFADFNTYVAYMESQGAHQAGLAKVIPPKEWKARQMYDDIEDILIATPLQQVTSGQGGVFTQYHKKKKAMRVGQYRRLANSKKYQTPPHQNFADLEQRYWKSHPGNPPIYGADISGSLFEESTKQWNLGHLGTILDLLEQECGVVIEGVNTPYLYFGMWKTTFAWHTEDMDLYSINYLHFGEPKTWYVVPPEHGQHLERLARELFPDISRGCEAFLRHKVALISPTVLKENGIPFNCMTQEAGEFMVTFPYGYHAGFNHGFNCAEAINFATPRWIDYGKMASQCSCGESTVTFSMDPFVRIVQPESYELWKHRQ
RGS12 GoLoco inh = inhibitors of human Gai1-RGS12 GoLoco interaction (red fluorophore); P63096; Gai1:RGS12 GoLoco peptide FP, rhodamine, 10 min; Potency, µM (series often up to 61.6 µM), for the others: top-dose activity, negative = inhibition, actives largely listed as inhibitors; hit rate 0.44% among 230,000; AID 880; active means well fitted inhibition curve with a large enough effect, not every such curve was filed as active; inactive means no such curve, though single readings can be large or run the other way; further: potency means the concentration at half of the fitted maximal effect; nearly all actives have a fitted effect of over 30% in size
Target sequence (P63096 whole entry, looked up): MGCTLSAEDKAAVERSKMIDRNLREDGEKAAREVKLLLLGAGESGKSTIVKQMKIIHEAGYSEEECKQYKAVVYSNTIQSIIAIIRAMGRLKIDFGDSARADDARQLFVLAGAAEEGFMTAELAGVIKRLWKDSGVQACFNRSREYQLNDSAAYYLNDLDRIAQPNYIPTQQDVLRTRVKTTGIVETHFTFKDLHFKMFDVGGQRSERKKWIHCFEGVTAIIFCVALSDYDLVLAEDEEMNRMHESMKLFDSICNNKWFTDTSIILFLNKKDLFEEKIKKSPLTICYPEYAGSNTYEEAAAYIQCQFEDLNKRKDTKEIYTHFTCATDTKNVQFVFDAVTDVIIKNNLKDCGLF
An asterisk follows results filed as active; i = inactive; ? = inconclusive; / = not tested or not shown; [ ] = another dose, or the depositor's remark. Unless noted, the call rests on the fitted dose curve; in most records, active means well fitted inhibition curve with a large enough effect (not every such curve was filed as active); inconclusive means small, poorly fitted or top-dose-only effect, or another doubt; inactive means no such curve, though single readings can be large or run the other way. Unless noted, on the % scale 0 is the no-effect control and ±100 the full control effect.

SMILES | ALDH1A1 inh | NPSR antagonist | Coupling enz | Sfp PPTase inh | KDM4E inh | RGS12 GoLoco inh
COCCCN(Cc1cccs1)S(=O)(=O)c1csc(C(N)=O)c1 | / | / | / | 5% | / | /
Cc1ccc(Nc2c(-c3ccccc3)nc3cnccn23)cc1 | 3% | -34% | 3 | 11% | ? | -3%
COc1cc(C(C2=C(O)CC(C)(C)CC2=O)C2C(=O)CC(C)(C)CC2=O)cc(OC)c1OC (stereo not drawn) | ? | -4% | 0 | 50µM* | -11% | -7%
CCCc1c(C)nc2c(OC)cccc2c1SCC(=O)O | -6% | 12% | 10 | 16% | ? | 5%
COCCNC(=S)N/N=C(\C)c1ccc(C)c([N+](=O)[O-])c1 | 5% | -46% | -1 | -1% | 1% | 21%
O=C(CCN1CCc2ccccc2C1)c1ccc2c(c1)OCCO2 | ? | -11%[46.1 µM] | -9 | 45µM* | -6% | -19%
CC[C@H](NC(C)C)[C@H](O)c1ccc(O)c(O)c1 | 8%[20.9 µM] | / | -36* | -17% | 11µM* | 4%[21.6 µM]
CCCOc1ccc(C(=O)CCNC(Cc2c[nH]c3ccccc23)C(=O)O)cc1 (stereo not drawn) | / | / | 4 | ? | / | /
CCc1nnc(N/N=C/c2ccc(-c3ccc([N+](=O)[O-])cc3)o2)n1N | ? | -35% | -37* | ? | -18% | 28%
O=C(NC1CC1)c1ccc(F)cc1Cl | -6% | 2%[46.1 µM] | -2 | 18% | 0% | 11%
O=C(NCc1n[nH]c(=S)n1Cc1ccccc1)c1ccc(Cl)cc1Cl | 22µM* | -19% | -1 | 4% | -6% | 11%
NC(=O)COc1ccc(/C=N\NC(=O)CC(=O)NCCc2ccccc2)cc1 | / | / | -3 | 12% | / | /
CC(=O)C1=C(C)NC(SCC(=O)c2ccc(C)cc2)=C(C#N)C1c1ccco1 (stereo not drawn) | 10µM* | 0%[46.1 µM] | -11 | -46% | -5% | 31%
CCOC(=O)CC1=NN(c2ccccc2)C(=O)/C1=C\c1ccc(N(C)C)cc1 | 5µM* | 2% | -5 | 7% | -1% | 99%
Nc1ccc(-c2cc(N)n(-c3ccccc3)n2)cc1 | 11µM* | -18%[46.1 µM] | -21 | -20% | -3% | 1%
Cc1ccc2[nH]c(C(=O)N3CCC(C(N)=O)CC3)cc2c1 | / | / | -1 | 14% | / | /
C=C(C)C1CC=C(C)/C(=N/NC(=O)c2ccc(NC(=O)c3cccc(C)c3)cc2)C1 (stereo not drawn) | -4% | -7%[46.1 µM] | -3 | 7% | -27% | 3%
S=c1[nH]nc(-c2ccncc2)n1Cc1ccco1 | ? | -3%[46.1 µM] | 2 | 14µM* | -7% | 14%
CCCCC1=CC2=CC(=O)C(C)(OC(=O)CC)C(=O)C2=CN1c1ccc(OC)cc1 (stereo not drawn) | 5%[13.5 µM] | -6% | -6 | 3% | ? | 4%[14.2 µM]
CCCn1c(=O)c2ccccc2n2c(SCCNCCO)nnc12 | / | / | 1 | 35µM* | / | /
Cc1nn(-c2ccccc2)c2c1C1(C(=O)N(C)c3ccccc31)C(C#N)=C(N)O2 (stereo not drawn) | ? | -6%[46.1 µM] | -44* | -4% | -11% | -8%
COc1ccc(C(=O)NCc2ccc3c(c2)CCO3)cc1 | / | -17% | 0 | 4% | 2% | 1%
CCN(CC)S(=O)(=O)c1ccc(C(=O)Oc2cc(C)[nH]c(=O)c2[N+](=O)[O-])cc1 | -6% | 7% | 3 | 7% | -1% | -1%
CCOCCCNC(=O)C(NC(=O)c1ccccc1O)c1ccc(Cl)cc1 (stereo not drawn) | ? | -23% | -1 | 12% | ? | 2%
O=C(Nc1ccccc1F)c1ccc(CSc2ncccn2)cc1 | -2% | -17% | -5 | 10% | -18% | 5%
SMILES | ALDH1A1 inh | NPSR antagonist | Coupling enz | Sfp PPTase inh | KDM4E inh | RGS12 GoLoco inh
Cc1cccc(-c2oc(C)c(C)[n+]2[O-])c1 | 3.5µM* | -10%[46.1 µM] | 6 | 2% | 16% | -1%
O=C1ON=C(c2cccc([N+](=O)[O-])c2)/C1=C/c1ccc(O)cc1 | 10µM* | 10µM* | 3 | -61% | 0% | 3%
COc1ccc(NC(=S)NC(NC(=O)CCl)C(Cl)(Cl)Cl)c([N+](=O)[O-])c1 (stereo not drawn) | ? | 22% | 3 | 25µM* | -9% | -8%
Cc1cc(N/N=C/c2ccc(O)c(C)c2O)nc(-c2ccccc2O)n1 | -2% | ? | -1 | -10% | 25µM* | 9%
CCOc1ccccc1OCC(=O)Nc1cc2c(cc1C(=O)O)OCCCO2 | / | / | 11 | 79µM* | / | /
O=C(NCc1ccc2c(c1)OCO2)C1CC(c2cccc(Br)c2)=NO1 (stereo not drawn) | -3% | 1%[46.1 µM] | 5 | -18% | 1% | -2%
FC(F)(F)c1cccc(-n2c(Cn3nnc4ccccc43)n[nH]c2=S)c1 | / | 0% | 2 | 89µM* | -7% | -9%
Cc1c(Cl)ccc2c1NC(=O)[C@]21N[C@@H](CCC(N)=O)[C@H]2C(=O)N(c3ccc(F)cc3)C(=O)[C@H]21 | 14µM* | -1%[46.1 µM] | 1 | -10% | 14% | -4%
CCOC(=O)c1sc2nc(N3CCOCC3)c3c(c2c1N)CCC3 | ? | -14%[46.1 µM] | -4 | ? | ? | 5%
COc1ccc2c(c1)C(=O)[C@H](OC(=O)N[C@H](C)C1CCCCC1)[C@@H](c1ccc(OC)c(Br)c1)O2 | -9% | / | 1 | 0% | -27% | 2%
NC(=O)c1sc2nc(N3CCOCC3)c3c(c2c1N)CCCC3 | ? | 5%[46.1 µM] | 0 | 45µM* | ? | 5%
CC(Oc1cc2oc(=O)c3c(c2cc1Cl)CCCC3)C(=O)NCCN1CCOCC1 (stereo not drawn) | / | / | 1 | 5% | / | /
O=C(NCc1ccc2c(c1)OCO2)C(=O)NCC1OCCCN1S(=O)(=O)c1ccc(F)cc1 (stereo not drawn) | / | / | / | 17% | / | /
CCN(CC)S(=O)(=O)c1cccc(-n2c(O)c(C=Nc3ccccc3C(=O)O)c3ccccc3c2=O)c1 | / | 47% | 3 | 2% | ? | 8%
COc1cccc(OCc2cc(C3Nc4ccccc4C(=O)N3Cc3ccco3)ccc2OC)c1 (stereo not drawn) | ? | ? | -3 | 14µM* | ? | 15%
Nc1cc(S(=O)(=O)Nc2ccc(Cl)cc2)ccc1N1CCOCC1 | / | -9% | 2 | 20µM* | -7% | -9%
CCn1c(SCc2nc3cc(OC)c(OC)cc3c(=O)[nH]2)nc2ccccc21 | -3% | 6% | 2 | 16% | -5% | 19%
O=C(COC(=O)c1cccc(Cl)c1Cl)NCCN1C(=O)CSC1=O | 0% | 8% | 1 | 0% | -5% | 13%
CCN(CC)S(=O)(=O)c1ccc(C)c(NC(=S)NNC(=O)C2CC2)c1 | 8.9µM* | 22% | 1 | 6% | 3% | -13%
CCC(=O)NNc1ncnc2ccccc12 | 20% | 16% | 2 | 10% | 11% | -9%
COc1ccc(NC2=CC(c3ccc(OC)c(OC)c3)N(c3ccc(OC)cc3)C2=O)cc1 (stereo not drawn) | 14µM* | -11% | -1 | -19% | 6% | 15%
Cc1ccccc1-n1nnnc1Sc1nnnn1-c1ccccc1 | 25µM* | -6%[46.1 µM] | 1 | 22% | -9% | 5%
Cc1ccc(-n2nnnc2-c2cnc3ccc(Cl)cc3c2-c2ccccc2)cc1 | ? | -1%[46.1 µM] | -1 | -11% | 4% | 1%
C/C(CC(=O)NC(C)(C)C)=N\NC(N)=S | ? | -11% | -1 | 35µM* | -19% | 11%
COC(=O)Cc1c(C)c2c(OCc3nn[nH]n3)cc(C)cc2oc1=O | ? | -5%[46.1 µM] | 15 | 8% | ? | /
CCCOC(=O)CSC1=C(C#N)C(c2ccccc2Cl)CC(=O)N1 (stereo not drawn) | ? | -8%[46.1 µM] | 0 | -11% | -5% | -1%
C=CCn1c(=O)c2c(nc3n2CC(C)CN3Cc2ccccc2)n(C)c1=O (stereo not drawn) | / | / | -2 | 8% | / | /
COc1ccc(C2C(C(=O)N3CCN(c4ccccc4)CC3)c3ccccc3C(=O)N2C)cc1 (stereo not drawn) | 2.2µM* | -15%[46.1 µM] | 3 | 9% | -3% | 1%
